# Data as given in ChEMBL document CHEMBL5606458, “ASAP - ZIKV NS2B-NS3 protease fluorescence single point” (2024).
# Screen size: about 2,700 compounds; about 160 (5.9%) showed an effect of 50% or more. What follows is part of a selection rich in strong results, with near analogues and random picks from the rest.
# Target: Nonstructural protein 3 (Zika virus) (UniProt A0A024AXB9)
# [1] = PRVABC59, Concentration 50.0 uM, Number of replicates 1.0
# [2] = PRVABC59, Concentration 15.0 uM, Number of replicates 1.0
# Chain of Nonstructural protein 3 (Zika virus) (A0A024AXB9 as listed by the source): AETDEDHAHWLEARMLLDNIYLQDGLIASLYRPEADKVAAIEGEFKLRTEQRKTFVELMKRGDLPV
structure (smiles),measurement,setting,value
O=Cc1ccc(N2CCC(C(=O)NCCc3cc(F)cc(F)c3)CC2)cc1,inhibition,[1],19.3%
N#Cc1cccc(NC(=O)c2cccc(OCc3c(Cl)cccc3Cl)c2)c1,inhibition,"PRVABC59, Concentration 49.5 uM, Number of replicates 2.0, Standard deviation 1.7651619405536074 %",6.21%
same,inhibition,"PRVABC59, Concentration 99.01 uM, Number of replicates 2.0, Standard deviation 1.834624667346594 %",10%
same,inhibition,"PRVABC59, Concentration 198.0 uM, Number of replicates 2.0, Standard deviation 2.6293560952864428 %",8.42%
O=C(NCc1ccccc1Oc1ccccc1)c1cc(Cl)ccc1NS(=O)(=O)c1ccc(Oc2ccccc2Cl)cc1,inhibition,[2],15.7%
O=Cc1ccc(N2CCC(C(=O)NCCN3C(=O)CSC3=O)CC2)cc1,inhibition,[1],24.5%
Cc1cc(CO)c2cccc(Cc3ccccc3NC(=O)Cc3c(C)c4c(=O)[nH]n(C)c4[nH]c3=O)c2n1,inhibition,"PRVABC59, Concentration 49.95 uM, Number of replicates 2.0, Standard deviation 2.3870518401485845 %",19.5%
same,inhibition,"PRVABC59, Concentration 99.9 uM, Number of replicates 2.0, Standard deviation 1.6185118125725577 %",39.4%
Cc1cc(CO)c2cccc(Cc3cccc(NC(=O)CCC4CCNCC4)c3)c2n1,inhibition,"PRVABC59, Concentration 49.95 uM, Number of replicates 2.0, Standard deviation 0.07125447361688171 %",70.2%
same,inhibition,"PRVABC59, Concentration 99.9 uM, Number of replicates 2.0, Standard deviation 0.2799306012648679 %",94.6%
Cc1cc(CO)c2cccc(NC(=O)CC3CNC3)c2n1,inhibition,"PRVABC59, Concentration 49.95 uM, Number of replicates 2.0, Standard deviation 1.5957700474656553 %",-6.72%
same,inhibition,"PRVABC59, Concentration 99.9 uM, Number of replicates 2.0, Standard deviation 1.1039918524960535 %",-6.98%
Cc1cc(CO)c2cccc(NC(=O)CCC3CCNCC3)c2n1,inhibition,"PRVABC59, Concentration 49.95 uM, Number of replicates 2.0, Standard deviation 0.05519955890732387 %",98.6%
same,inhibition,"PRVABC59, Concentration 99.9 uM, Number of replicates 2.0, Standard deviation 0.045159842417240824 %",96.7%
Cc1cc(CO)c2cccc(Cc3cccc(NC(=O)Cc4c(C)c5c(=O)[nH]n(C)c5[nH]c4=O)c3)c2n1,inhibition,"PRVABC59, Concentration 49.95 uM, Number of replicates 2.0, Standard deviation 0.9685022100006885 %",29.7%
same,inhibition,"PRVABC59, Concentration 99.9 uM, Number of replicates 2.0, Standard deviation 0.32116033435216484 %",54.1%
Cc1cc(CO)c2cccc(NC(=O)CC3CCNCC3)c2n1,inhibition,"PRVABC59, Concentration 49.95 uM, Number of replicates 2.0, Standard deviation 2.2586421938534733 %",41.5%
same,inhibition,"PRVABC59, Concentration 99.9 uM, Number of replicates 2.0, Standard deviation 1.48045087514324 %",81%
Cc1cc(CO)c2cccc(NC(=O)Cc3c(C)c4c(=O)[nH]n(C)c4[nH]c3=O)c2n1,inhibition,"PRVABC59, Concentration 49.95 uM, Number of replicates 2.0, Standard deviation 0.16559867672197162 %",15%
same,inhibition,"PRVABC59, Concentration 99.9 uM, Number of replicates 2.0, Standard deviation 1.570678848435362 %",29.8%
Cc1cc(CO)c2cccc(Cc3cccc(NC(=O)C[C@H]4CCCN4)c3)c2n1,inhibition,"PRVABC59, Concentration 49.95 uM, Number of replicates 2.0, Standard deviation 0.1706171862678608 %",-9.82%
Cc1cc(CO)c2cccc(NCC3CCNCC3)c2n1,inhibition,"PRVABC59, Concentration 99.9 uM, Number of replicates 2.0, Standard deviation 2.951218090372617 %",-5.37%
Cc1cc(CO)c2cccc(Cc3cccc(NC(=O)CNC4CC4)c3)c2n1,inhibition,"PRVABC59, Concentration 49.95 uM, Number of replicates 2.0, Standard deviation 2.20382385319093 %",-2.08%
same,inhibition,"PRVABC59, Concentration 99.9 uM, Number of replicates 2.0, Standard deviation 2.3107066172874657 %",1.16%
Cc1cc(CO)c2cccc(Cc3ccccc3NC(=O)CCC3CCNCC3)c2n1,inhibition,"PRVABC59, Concentration 49.95 uM, Number of replicates 2.0, Standard deviation 0.020358613704702253 %",4.96%
same,inhibition,"PRVABC59, Concentration 99.9 uM, Number of replicates 2.0, Standard deviation 1.9188023762412802 %",26.8%
Cc1cc(CO)c2cccc(NC(=O)C[C@H]3CCCN3)c2n1,inhibition,"PRVABC59, Concentration 49.95 uM, Number of replicates 2.0, Standard deviation 2.649580260544395 %",3.54%
same,inhibition,"PRVABC59, Concentration 99.9 uM, Number of replicates 2.0, Standard deviation 2.639543831508496 %",13.9%
Cc1cc(CO)c2cccc(Cc3ccccc3C(=O)N3CCO[C@@H](CN)C3)c2n1,inhibition,"PRVABC59, Concentration 99.9 uM, Number of replicates 2.0, Standard deviation 2.9992587541792743 %",-6.8%
O=Cc1ccc(N2CCC(C(=O)Nc3cc(Cl)c(F)cc3F)CC2)cc1,inhibition,[1],26.1%
COc1ccccc1N1CCN(C(=O)c2cc(Cl)ccc2NS(=O)(=O)c2ccc(Oc3ccccc3Cl)cc2)CC1,inhibition,[2],8.47%
O=Cc1ccc(N2CCC(C(=O)Nc3ncc(F)cc3Br)CC2)cc1,inhibition,[1],19.1%
C[C@@H](NC(=O)OCc1ccccc1)C(=O)Nc1cccc(CN)c1,inhibition,"PRVABC59, Concentration 49.5 uM, Number of replicates 2.0, Standard deviation 0.22300909071478295 %",-5.65%
same,inhibition,"PRVABC59, Concentration 99.01 uM, Number of replicates 2.0, Standard deviation 0.06482809074333463 %",-3.85%
same,inhibition,"PRVABC59, Concentration 198.0 uM, Number of replicates 2.0, Standard deviation 0.9413049329503056 %",-1.69%
CCOc1ccc(CNC(=O)c2cc(Cl)ccc2NS(=O)(=O)c2ccc(Oc3ccccc3Cl)cc2)cc1,inhibition,[2],30.8%
Cc1cc(CO)c2cccc(Cc3ccccc3C(=O)N3CCC(CN)CC3)c2n1,inhibition,"PRVABC59, Concentration 49.95 uM, Number of replicates 2.0, Standard deviation 5.668177927575499 %",56.2%
same,inhibition,"PRVABC59, Concentration 99.9 uM, Number of replicates 2.0, Standard deviation 1.410491152712613 %",37.7%
Cc1cc(CO)c2cccc(Cc3ccccc3C(=O)N3CC[C@@H](O)C3)c2n1,inhibition,"PRVABC59, Concentration 49.95 uM, Number of replicates 2.0, Standard deviation 0.18876460771228748 %",-8.95%
same,inhibition,"PRVABC59, Concentration 99.9 uM, Number of replicates 2.0, Standard deviation 1.2164824655212059 %",-7.58%
Cc1cc(CO)c2cccc(Cc3ccccc3C(=O)N3CCC(C(=O)O)CC3)c2n1,inhibition,"PRVABC59, Concentration 49.95 uM, Number of replicates 2.0, Standard deviation 1.0591789629357544 %",-4.89%
same,inhibition,"PRVABC59, Concentration 99.9 uM, Number of replicates 2.0, Standard deviation 2.3071221964090083 %",-5.26%
Cc1cc(CO)c2cccc(Cc3cccc(C(=O)N4CCC(C(=O)O)CC4)c3)c2n1,inhibition,"PRVABC59, Concentration 49.95 uM, Number of replicates 2.0, Standard deviation 0.6921367263576601 %",-3.78%
same,inhibition,"PRVABC59, Concentration 99.9 uM, Number of replicates 2.0, Standard deviation 0.04719115192807187 %",-2.12%
Cc1cc(CO)c2cccc(Cc3cccc(C(=O)N4CCC(CN)CC4)c3)c2n1,inhibition,"PRVABC59, Concentration 49.95 uM, Number of replicates 2.0, Standard deviation 0.3303341859864401 %",94.6%
same,inhibition,"PRVABC59, Concentration 99.9 uM, Number of replicates 2.0, Standard deviation 0.3198467013777773 %",90.9%
Cc1cc(CO)c2cccc(Cc3cccc(C(=O)N4CC[C@@H](CO)C4)c3)c2n1,inhibition,"PRVABC59, Concentration 49.95 uM, Number of replicates 2.0, Standard deviation 1.594011680945781 %",-6.14%
same,inhibition,"PRVABC59, Concentration 99.9 uM, Number of replicates 2.0, Standard deviation 1.5520642713220405 %",3.44%
O=C(N[C@H]1CC(=O)N(Cc2ccccc2)C1)c1cc(Cl)ccc1NS(=O)(=O)c1ccc(Oc2ccccc2Cl)cc1,inhibition,[2],22%
Cc1cc(CO)c2cccc(Cc3cccc(C(=O)NCc4c(C)noc4C)c3)c2n1,inhibition,"PRVABC59, Concentration 49.95 uM, Number of replicates 2.0, Standard deviation 0.6344586798768046 %",-2.24%
same,inhibition,"PRVABC59, Concentration 99.9 uM, Number of replicates 2.0, Standard deviation 0.2674164432987103 %",1.65%
O=C(c1cc(Cl)ccc1NS(=O)(=O)c1ccc(Oc2ccccc2Cl)cc1)N1CCN(C(=O)[C@H]2COc3ccccc3O2)CC1,inhibition,[2],19.2%
Cn1cc(NC(=O)c2ccccc2C(F)(F)F)c(-c2ccccc2CO)n1,inhibition,"PRVABC59, Concentration 49.5 uM, Number of replicates 2.0, Standard deviation 1.1938974234704913 %",-0.442%
same,inhibition,"PRVABC59, Concentration 99.01 uM, Number of replicates 2.0, Standard deviation 1.523480341882225 %",1.31%
same,inhibition,"PRVABC59, Concentration 198.0 uM, Number of replicates 2.0, Standard deviation 2.1372444344514228 %",2.85%
Cc1cc(Cl)c2c(N)ccc(C)c2n1,inhibition,"PRVABC59, Concentration 49.95 uM, Number of replicates 2.0, Standard deviation 1.4741281735170297 %",80.8%
same,inhibition,"PRVABC59, Concentration 99.9 uM, Number of replicates 2.0, Standard deviation 0.2024559271573544 %",83.6%
Cc1cc(N)c2c(Cl)ccc(Cl)c2n1,inhibition,"PRVABC59, Concentration 49.95 uM, Number of replicates 2.0, Standard deviation 14.266771188329304 %",-9.58%
Cc1cc(Cl)c2cccc(N)c2n1,inhibition,"PRVABC59, Concentration 49.95 uM, Number of replicates 2.0, Standard deviation 7.781875381379218 %",5.79%
same,inhibition,"PRVABC59, Concentration 99.9 uM, Number of replicates 2.0, Standard deviation 5.7320152302040395 %",14.4%
O=Cc1ccc(N2CCC(C(=O)NCc3c(F)cc(F)c(F)c3F)CC2)cc1,inhibition,"PRVABC59, Concentration 10.0 uM, Number of replicates 1.0",22.5%
COc1ccc(CN2CCC(c3c[nH]c4cccnc34)CC2)cc1,inhibition,"PRVABC59, Concentration 49.5 uM, Number of replicates 2.0, Standard deviation 0.21004326604655832 %",0.598%
same,inhibition,"PRVABC59, Concentration 99.01 uM, Number of replicates 2.0, Standard deviation 0.8142417098777236 %",6.55%
same,inhibition,"PRVABC59, Concentration 198.0 uM, Number of replicates 2.0, Standard deviation 1.1254172872302635 %",14.8%
O=Cc1ccc(N2CCC(C(=O)N(Cc3cnn(-c4ccccc4)c3)C3CC3)CC2)cc1,inhibition,[1],26.1%
